# Test results published in ChEMBL document CHEMBL1961873, “Compounds: GSK PKIS; Assays: Nanosyn kinase panel” (2012).
# Legend:
# [1] = target: Sphingosine kinase 1 (Homo sapiens) (UniProt Q9NYA1); details: at 1 µM;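 further: mean SPHK1 inhibition value reported from the GSK PKIS kinase panel screen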
# [2] = target: T1, Sphingosine kinase 2 (Homo sapiens) (UniProt Q9NRA0); details: at 0.1 µM
# T1 sequence (whole entry): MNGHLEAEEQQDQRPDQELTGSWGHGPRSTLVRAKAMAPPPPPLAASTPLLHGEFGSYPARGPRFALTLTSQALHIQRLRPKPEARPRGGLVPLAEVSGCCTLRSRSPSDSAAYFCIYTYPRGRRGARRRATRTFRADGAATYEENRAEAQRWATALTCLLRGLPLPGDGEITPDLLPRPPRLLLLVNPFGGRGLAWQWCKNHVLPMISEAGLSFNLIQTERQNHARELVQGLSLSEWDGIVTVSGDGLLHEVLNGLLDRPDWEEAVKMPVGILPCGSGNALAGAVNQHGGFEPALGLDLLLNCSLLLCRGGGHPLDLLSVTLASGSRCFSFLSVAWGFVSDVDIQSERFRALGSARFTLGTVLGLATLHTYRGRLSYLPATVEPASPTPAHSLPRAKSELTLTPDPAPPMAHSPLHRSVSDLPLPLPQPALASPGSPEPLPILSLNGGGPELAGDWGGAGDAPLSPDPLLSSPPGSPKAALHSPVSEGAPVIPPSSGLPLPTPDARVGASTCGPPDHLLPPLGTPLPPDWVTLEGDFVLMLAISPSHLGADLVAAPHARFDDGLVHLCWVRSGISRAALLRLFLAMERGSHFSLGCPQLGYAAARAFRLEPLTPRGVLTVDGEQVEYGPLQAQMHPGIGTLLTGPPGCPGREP
# [3] = target: T1, Sphingosine kinase 2 (Homo sapiens); details: at 1 µM
# [4] = target: Casein kinase II subunit alpha (Homo sapiens) (UniProt P68400); details: at 0.1 µM
# Sequence of Casein kinase II subunit alpha (Homo sapiens) (P68400 whole entry, looked up): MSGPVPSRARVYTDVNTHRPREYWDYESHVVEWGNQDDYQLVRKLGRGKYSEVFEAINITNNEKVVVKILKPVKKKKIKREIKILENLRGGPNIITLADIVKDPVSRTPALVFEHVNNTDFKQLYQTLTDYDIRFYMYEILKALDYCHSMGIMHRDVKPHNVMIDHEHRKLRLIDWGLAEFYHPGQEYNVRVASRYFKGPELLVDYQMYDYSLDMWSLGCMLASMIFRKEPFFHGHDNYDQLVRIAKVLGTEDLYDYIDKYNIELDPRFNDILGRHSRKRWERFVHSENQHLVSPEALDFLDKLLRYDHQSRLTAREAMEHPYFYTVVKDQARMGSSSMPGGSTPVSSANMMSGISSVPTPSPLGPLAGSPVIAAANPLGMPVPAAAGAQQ
# [5] = target: Casein kinase II subunit alpha (Homo sapiens) (UniProt P68400); details: at 1 µM
# [6] = target: T2, Inhibitor of nuclear factor kappa-B kinase subunit alpha (Homo sapiens) (UniProt O15111); details: at 0.1 µM
# T2 sequence (whole entry): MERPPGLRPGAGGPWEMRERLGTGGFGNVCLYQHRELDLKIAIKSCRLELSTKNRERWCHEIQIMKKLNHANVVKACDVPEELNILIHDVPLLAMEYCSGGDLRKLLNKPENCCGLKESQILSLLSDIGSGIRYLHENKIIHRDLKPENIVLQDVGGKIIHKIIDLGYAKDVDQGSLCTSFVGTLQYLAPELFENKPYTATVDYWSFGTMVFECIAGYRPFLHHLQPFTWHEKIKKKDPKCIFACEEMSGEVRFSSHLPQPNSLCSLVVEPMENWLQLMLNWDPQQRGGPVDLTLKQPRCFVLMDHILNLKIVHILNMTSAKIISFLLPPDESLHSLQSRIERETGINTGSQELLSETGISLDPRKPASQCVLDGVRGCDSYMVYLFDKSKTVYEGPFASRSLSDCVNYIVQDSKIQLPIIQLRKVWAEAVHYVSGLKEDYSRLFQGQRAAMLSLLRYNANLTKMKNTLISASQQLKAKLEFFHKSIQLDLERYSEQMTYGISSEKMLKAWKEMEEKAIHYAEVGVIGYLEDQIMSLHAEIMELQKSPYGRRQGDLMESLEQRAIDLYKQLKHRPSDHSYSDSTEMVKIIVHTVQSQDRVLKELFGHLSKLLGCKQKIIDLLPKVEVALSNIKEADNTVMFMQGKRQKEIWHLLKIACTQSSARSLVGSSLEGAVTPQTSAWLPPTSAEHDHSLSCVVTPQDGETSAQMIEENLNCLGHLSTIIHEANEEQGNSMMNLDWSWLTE
# [7] = target: T2, Inhibitor of nuclear factor kappa-B kinase subunit alpha (Homo sapiens); details: at 1 µM
# [8] = target: T3, Inhibitor of nuclear factor kappa-B kinase subunit beta (Homo sapiens) (UniProt O14920); details: at 0.1 µM
# T3 sequence (whole entry): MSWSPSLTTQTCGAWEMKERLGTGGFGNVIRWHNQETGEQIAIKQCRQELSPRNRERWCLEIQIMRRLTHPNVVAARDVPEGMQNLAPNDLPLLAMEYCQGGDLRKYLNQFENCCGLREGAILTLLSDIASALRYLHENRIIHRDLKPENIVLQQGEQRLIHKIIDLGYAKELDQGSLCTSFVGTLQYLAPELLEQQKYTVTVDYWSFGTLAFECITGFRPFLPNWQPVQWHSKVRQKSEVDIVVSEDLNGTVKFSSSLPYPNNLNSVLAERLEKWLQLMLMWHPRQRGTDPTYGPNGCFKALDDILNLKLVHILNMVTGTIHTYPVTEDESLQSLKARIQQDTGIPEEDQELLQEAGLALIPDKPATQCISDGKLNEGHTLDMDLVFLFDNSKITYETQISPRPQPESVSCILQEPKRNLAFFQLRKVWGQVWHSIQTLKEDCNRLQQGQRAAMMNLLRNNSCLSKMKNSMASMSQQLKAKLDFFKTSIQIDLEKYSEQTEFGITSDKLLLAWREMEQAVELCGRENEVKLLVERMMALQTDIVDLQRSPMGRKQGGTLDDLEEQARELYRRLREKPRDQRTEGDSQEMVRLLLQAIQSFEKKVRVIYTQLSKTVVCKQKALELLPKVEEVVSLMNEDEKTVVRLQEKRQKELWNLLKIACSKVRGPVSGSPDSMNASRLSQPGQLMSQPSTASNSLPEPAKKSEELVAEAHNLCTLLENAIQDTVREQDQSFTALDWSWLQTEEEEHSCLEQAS
# [9] = target: T3, Inhibitor of nuclear factor kappa-B kinase subunit beta (Homo sapiens); details: at 1 µM
# [10] = target: T4, Inhibitor of nuclear factor kappa-B kinase subunit epsilon (Homo sapiens) (UniProt Q14164); details: at 0.1 µM
# T4 sequence (whole entry): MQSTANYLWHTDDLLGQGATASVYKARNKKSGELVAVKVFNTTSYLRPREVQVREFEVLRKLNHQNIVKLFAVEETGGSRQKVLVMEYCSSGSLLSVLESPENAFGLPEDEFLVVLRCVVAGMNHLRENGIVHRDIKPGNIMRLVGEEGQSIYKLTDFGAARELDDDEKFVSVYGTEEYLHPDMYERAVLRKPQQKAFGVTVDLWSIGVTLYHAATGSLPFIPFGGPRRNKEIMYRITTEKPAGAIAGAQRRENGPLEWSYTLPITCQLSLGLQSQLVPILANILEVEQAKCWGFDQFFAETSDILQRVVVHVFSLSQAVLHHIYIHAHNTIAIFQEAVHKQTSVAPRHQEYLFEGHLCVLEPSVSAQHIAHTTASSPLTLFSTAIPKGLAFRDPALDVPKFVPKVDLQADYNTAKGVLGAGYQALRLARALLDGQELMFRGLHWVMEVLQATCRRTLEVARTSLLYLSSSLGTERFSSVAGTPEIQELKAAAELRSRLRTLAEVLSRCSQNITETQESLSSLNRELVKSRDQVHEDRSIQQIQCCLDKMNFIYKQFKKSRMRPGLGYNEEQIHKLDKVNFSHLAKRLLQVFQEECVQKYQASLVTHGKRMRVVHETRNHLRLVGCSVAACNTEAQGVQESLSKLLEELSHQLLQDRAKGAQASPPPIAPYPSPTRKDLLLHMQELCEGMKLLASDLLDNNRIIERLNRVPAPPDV
# [11] = target: T4, Inhibitor of nuclear factor kappa-B kinase subunit epsilon (Homo sapiens); details: at 1 µM
# [12] = target: T5, Serine/threonine-protein kinase Nek1 (Homo sapiens) (UniProt Q96PY6); details: at 0.1 µM
# T5 sequence (whole entry): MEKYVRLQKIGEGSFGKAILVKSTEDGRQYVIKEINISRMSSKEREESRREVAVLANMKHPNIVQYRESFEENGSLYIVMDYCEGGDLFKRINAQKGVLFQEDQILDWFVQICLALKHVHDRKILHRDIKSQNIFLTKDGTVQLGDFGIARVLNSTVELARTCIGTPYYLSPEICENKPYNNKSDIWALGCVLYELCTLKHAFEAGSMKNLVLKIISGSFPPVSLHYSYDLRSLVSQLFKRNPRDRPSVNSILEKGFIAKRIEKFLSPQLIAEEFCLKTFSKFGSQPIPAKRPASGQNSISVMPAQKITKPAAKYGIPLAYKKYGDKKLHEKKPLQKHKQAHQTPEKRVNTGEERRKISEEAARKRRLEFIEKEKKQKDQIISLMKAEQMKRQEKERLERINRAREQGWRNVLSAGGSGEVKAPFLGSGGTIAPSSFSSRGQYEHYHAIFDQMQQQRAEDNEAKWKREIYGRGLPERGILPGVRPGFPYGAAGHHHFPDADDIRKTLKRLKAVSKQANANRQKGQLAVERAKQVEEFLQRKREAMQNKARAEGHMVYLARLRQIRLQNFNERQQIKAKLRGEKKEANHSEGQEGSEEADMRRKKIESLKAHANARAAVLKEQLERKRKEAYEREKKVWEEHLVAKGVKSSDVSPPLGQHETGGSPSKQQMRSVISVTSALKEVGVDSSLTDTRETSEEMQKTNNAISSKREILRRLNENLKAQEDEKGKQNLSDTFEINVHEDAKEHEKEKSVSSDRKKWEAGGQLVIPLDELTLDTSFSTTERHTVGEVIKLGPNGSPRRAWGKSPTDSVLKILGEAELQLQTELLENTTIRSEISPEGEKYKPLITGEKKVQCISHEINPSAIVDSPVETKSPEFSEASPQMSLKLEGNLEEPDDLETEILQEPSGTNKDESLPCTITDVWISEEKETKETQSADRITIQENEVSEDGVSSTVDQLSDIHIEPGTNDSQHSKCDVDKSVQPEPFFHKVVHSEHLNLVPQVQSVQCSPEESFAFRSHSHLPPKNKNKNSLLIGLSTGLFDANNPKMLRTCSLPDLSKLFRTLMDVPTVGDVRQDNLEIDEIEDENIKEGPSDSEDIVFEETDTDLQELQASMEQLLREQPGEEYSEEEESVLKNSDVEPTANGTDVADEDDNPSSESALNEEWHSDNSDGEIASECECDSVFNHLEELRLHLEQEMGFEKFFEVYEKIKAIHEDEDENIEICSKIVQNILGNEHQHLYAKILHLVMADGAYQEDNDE
# [13] = target: T5, Serine/threonine-protein kinase Nek1 (Homo sapiens); details: at 1 µM
# [14] = target: T6, Serine/threonine-protein kinase Nek2 (Homo sapiens) (UniProt P51955); details: at 0.1 µM
# T6 sequence (whole entry): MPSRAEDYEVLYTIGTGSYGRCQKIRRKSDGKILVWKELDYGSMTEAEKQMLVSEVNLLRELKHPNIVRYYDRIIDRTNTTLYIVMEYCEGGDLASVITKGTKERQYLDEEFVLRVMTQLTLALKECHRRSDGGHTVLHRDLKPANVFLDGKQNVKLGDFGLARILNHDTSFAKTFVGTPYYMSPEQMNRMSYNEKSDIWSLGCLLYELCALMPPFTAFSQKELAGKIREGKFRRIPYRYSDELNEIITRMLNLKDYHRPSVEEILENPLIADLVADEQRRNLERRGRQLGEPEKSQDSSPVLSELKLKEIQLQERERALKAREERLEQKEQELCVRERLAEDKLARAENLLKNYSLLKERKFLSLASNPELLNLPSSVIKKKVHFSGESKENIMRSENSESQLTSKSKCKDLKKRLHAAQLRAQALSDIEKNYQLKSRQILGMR
# [15] = target: T6, Serine/threonine-protein kinase Nek2 (Homo sapiens); details: at 1 µM
# [16] = target: Serine/threonine-protein kinase Nek6 (Homo sapiens) (UniProt Q9HC98); details: at 0.1 µM
# Sequence of Serine/threonine-protein kinase Nek6 (Homo sapiens) (Q9HC98 whole entry): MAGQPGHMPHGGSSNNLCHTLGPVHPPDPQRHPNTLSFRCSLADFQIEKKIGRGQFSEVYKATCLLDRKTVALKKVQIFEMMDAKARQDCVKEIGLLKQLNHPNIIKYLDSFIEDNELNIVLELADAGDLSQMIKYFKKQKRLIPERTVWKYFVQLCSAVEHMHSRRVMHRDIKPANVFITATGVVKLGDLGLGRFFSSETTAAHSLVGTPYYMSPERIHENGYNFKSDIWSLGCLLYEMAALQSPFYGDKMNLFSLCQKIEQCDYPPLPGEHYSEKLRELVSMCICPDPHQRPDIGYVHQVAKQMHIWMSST
# [17] = target: Serine/threonine-protein kinase Nek6 (Homo sapiens) (UniProt Q9HC98); details: at 1 µM
# [18] = target: Serine/threonine-protein kinase Nek7 (Homo sapiens) (UniProt Q8TDX7); details: at 0.1 µM
# Sequence of Serine/threonine-protein kinase Nek7 (Homo sapiens) (Q8TDX7 whole entry, looked up): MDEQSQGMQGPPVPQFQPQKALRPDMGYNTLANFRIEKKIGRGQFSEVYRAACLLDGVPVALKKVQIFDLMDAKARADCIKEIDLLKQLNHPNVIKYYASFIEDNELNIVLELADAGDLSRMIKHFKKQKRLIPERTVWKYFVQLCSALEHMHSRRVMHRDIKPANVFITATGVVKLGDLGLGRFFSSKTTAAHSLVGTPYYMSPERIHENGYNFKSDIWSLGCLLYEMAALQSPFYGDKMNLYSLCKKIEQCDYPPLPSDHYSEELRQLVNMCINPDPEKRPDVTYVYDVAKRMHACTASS
# [19] = target: Serine/threonine-protein kinase Nek7 (Homo sapiens) (UniProt Q8TDX7); details: at 1 µM
# [20] = target: T7, Serine/threonine-protein kinase Nek9 (Homo sapiens) (UniProt Q8TD19); details: at 0.1 µM;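 further: reported value is the mean percent inhibition of NEK9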
# T7 sequence (whole entry): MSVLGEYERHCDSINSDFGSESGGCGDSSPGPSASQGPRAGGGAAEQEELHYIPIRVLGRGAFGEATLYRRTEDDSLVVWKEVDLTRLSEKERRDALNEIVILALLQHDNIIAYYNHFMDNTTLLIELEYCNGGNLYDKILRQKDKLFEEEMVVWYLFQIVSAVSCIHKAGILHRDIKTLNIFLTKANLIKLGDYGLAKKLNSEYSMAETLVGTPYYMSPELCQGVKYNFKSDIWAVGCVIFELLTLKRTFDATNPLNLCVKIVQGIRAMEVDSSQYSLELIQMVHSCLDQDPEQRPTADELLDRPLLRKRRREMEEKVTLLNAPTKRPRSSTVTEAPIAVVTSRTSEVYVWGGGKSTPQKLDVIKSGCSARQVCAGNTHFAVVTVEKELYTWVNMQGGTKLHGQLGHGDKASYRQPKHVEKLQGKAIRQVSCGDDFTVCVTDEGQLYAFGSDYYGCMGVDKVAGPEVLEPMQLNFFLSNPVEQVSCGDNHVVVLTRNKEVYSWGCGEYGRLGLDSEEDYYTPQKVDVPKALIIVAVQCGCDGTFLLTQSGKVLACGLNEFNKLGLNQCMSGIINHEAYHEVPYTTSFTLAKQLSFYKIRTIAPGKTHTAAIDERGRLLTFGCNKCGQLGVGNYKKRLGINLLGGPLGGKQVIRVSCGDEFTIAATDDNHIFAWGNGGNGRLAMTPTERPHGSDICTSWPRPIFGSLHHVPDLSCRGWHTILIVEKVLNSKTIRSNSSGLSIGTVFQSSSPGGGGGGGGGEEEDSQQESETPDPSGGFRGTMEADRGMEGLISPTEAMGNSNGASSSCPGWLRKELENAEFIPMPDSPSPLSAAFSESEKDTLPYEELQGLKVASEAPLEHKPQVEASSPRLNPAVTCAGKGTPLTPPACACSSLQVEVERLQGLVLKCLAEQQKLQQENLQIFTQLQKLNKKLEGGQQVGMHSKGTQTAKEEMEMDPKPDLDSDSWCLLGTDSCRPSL
# Sequence of Sphingosine kinase 1 (Homo sapiens) (Q9NYA1 whole entry): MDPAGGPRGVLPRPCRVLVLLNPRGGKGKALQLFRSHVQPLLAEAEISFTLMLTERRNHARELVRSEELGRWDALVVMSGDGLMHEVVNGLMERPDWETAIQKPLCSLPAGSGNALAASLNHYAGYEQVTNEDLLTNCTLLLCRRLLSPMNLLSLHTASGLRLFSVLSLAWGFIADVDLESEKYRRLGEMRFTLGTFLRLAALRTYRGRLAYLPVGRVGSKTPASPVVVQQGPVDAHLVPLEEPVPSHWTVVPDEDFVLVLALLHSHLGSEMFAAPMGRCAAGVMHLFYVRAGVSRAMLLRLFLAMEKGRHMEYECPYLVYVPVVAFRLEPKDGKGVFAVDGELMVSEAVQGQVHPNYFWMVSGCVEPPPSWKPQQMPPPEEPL
Structure (SMILES),inhibition [1],inhibition [2],inhibition [3],inhibition [4],inhibition [5],inhibition [6],inhibition [7],inhibition [8],inhibition [9],inhibition [10],inhibition [11],inhibition [12],inhibition [13],inhibition [14],inhibition [15],inhibition [16],inhibition [17],inhibition [18],inhibition [19],inhibition [20]
CCn1c(-c2nonc2N)nc2c(C#CC(C)(C)O)nc(CN3CCCC3)cc21,0.08%,2.01%,1.13%,-0.41%,0.78%,-1.06%,0.78%,-1.14%,-3.01%,5.75%,30%,0.5%,2.97%,-0.01%,1.09%,1.01%,-0.68%,2.37%,0.41%,-0.93%
COc1cccc(-n2ncc3c(N/N=C/c4cccc(F)c4)ncnc32)c1,-2.05%,3.58%,-0.22%,1.77%,11.4%,-0.08%,6.98%,2.27%,0.31%,3.6%,5.09%,2.19%,1.87%,3.27%,2.63%,2.56%,1.3%,4.53%,2.91%,3.6%
